# Results as given in PubChem BioAssay (NCI).
# Values joined by “and” are separate entries in the source; they are usually repeats but may differ in a detail not shown here. Identical values can stand only once. This is part of a sample that, as a whole, favours compounds with a hit. Of some 83,000 tested, about 20% had one in any assay.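 The test compound was applied at a single concentration to cells in 96-well plates for 48 hours, and percent growth was recorded.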 A number with no mark means an inactive call. Active and inactive are the calls of the source.
# Test system: KM12 colon
# Assay: NCI-60 one-dose screen, 48 h (100 = growth as untreated, 0 = no growth, -100 = all killed)
# Details: 10 µM unless noted
# Experimental: Growth inhibition of the KM12 human tumor cell line is measured as a screen for anti-cancer activity. Cells are grown in 96 well plates and exposed to the test compound for 48 hours. Compounds are tested at a single concentration, which is 10^-5 M for most compounds. The reported endpoint is percent growth (GI% or GIPRCNT), where numbers from 0 - 100% represent growth inhibition, and numbers from -100% - 0 represent cell death. For example, a value of 40 represents 60% growth inhibition. A value of 0 means no net growth occurred over the course of the experiment. A value of -40 indicates 40% of cells at the beginning of the experiment died by the end of the experiment. A value of -100 means all cells are dead at the end of the experiment.
# NCI-60 Human Tumor Cell Lines Screen was performed using the standard one-dose NCI protocol, which is described in more detail at https://dtp.cancer.gov/discovery_development/nci-60/default.htm.
# Compounds with GIPRCNT values below 10 were considered active. Activity score was based on GIPRCNT using the following formula: […]
# Score is 0 for GIPRCNT values of 100 or above, 50 for GIPRCNT values of 0, and 100 for GIPRCNT values of -100.
row,Structure (SMILES),growth
1,Oc1ccc2ccccc2c1N=Nc1ccccn1,34.4%
2,Cc1cccc2c(N)c3ccccc3nc12,9.35% (active)
3,CN(C)c1ccc(C(C#N)(c2ccccc2)c2ccc(N(C)C)cc2)cc1,65.5%
4,Nc1cc(-c2ccccc2)ccc1O,102%
5,CC(C)=C1C=C2CC[C@@H]3[C@](C)(CCC[C@@]3(C)C(=O)O)[C@H]2CC1,101%
6,CN(C)c1ccc(C(=C2C=CC(=[N+](C)C)C=C2)c2ccc(N(C)C)cc2)cc1,-95.6% (active)
7,CC(=O)N1CC(=O)NC1=S,103%
8,C/C=C/c1cc2c(c(=O)o1)C(=O)[C@@H](O)[C@H](C)O2,42.2%
9,CN(C)c1ccc(/C=C/c2sc3ccc4ccccc4c3[n+]2C)cc1,-63% (active)
10,N#CCc1cccc2ccccc12,110%
11,O=[N+]([O-])/C(=C/c1ccccc1)c1ccccc1,107%
12,COc1ccc(NC(=O)/C(=C/N2C(=O)/C(=C/c3ccc(OC)c(OC)c3)NC2=S)C(C)=O)cc1,95.1%
13,Cc1ccccc1NC(=O)Cc1csc2[n+]1C(=O)/C(=C/c1ccc([N+](=O)[O-])cc1)S2,98.4%
14,NC1=C(Br)C(=O)c2ncccc2C1=O,24.5%
15,CC1(O)CCCCCC1,106%
16,OCCOSCCO,112%
17,Nc1cccc2cccc([N+](=O)[O-])c12,113%
18,Cc1oc2c(C)c3oc(=O)cc(C)c3cc2c1CCl,90.1%
19,Oc1ccccc1N=Cc1ccccc1,74.1%
20,CCOC(=O)NC(/C=C/c1ccccc1)NC(=O)OCC,107%

row,Structure (SMILES),growth
1,Cc1cc(C)c([I+]c2c(C)cc(C)cc2C)c(C)c1,-75.9% (active)
2,COc1cc(/C=C2\SC(=S)N(/C=C/c3nc4ccccc4[nH]c3=O)C2=O)cc(OC)c1OC,90.4%
3,CCCCCCCCCCCC[n+]1ccccc1 (tested in a mixture with another compound),-95.7% (active)
4,COc1cc(/C=C/c2ccnc3ccccc23)cc(OC)c1OC,12.4%
5,Nc1ccc(C(=O)/C=C/c2ccccc2)cc1,74.2%
6,O=C(c1ccccc1)c1ccc(O)c2ncccc12,27%
7,COc1cc(NCc2ccc3nc(N)nc(N)c3c2C)cc(OC)c1OC (tested in a mixture with another compound),14.8%
8,CCCCCCCCCCCC[S+](C)CC(=O)[O-] (stereo not given),30.7%
9,Cc1ccccc1N=C(N)Nc1ccccc1C (tested in a mixture with another compound),64.6%
10,CCCCCCCCCCCCCCCc1ccc(C(=O)C[n+]2ccccc2)cc1,-97.7% (active)
11,CC(O)C(O)C(O)C(O)C(O)C(=O)NNc1ccccc1 (stereo not given),85.7%
12,Cc1c(O)ccc(SC#N)c1C,97.2%
13,Cc1ccc(N2C(=O)C=CC2=O)cc1,108%
14,CCCCOS(=O)(=O)c1ccccc1,109%
15,NC(CS/C(Cl)=C/Cl)C(=O)O (stereo not given),98.1%
16,CCN1CCCC(Nc2cc(C)nc(/N=C(/N)Nc3ccc(Cl)c(Cl)c3)n2)C1 (stereo not given),-14.8% (active)
17,CCCCCCCCCCCC[N+]1(CCCCCCCCCCCC)CCCC(C)C1 (stereo not given),-96.3% (active)
18,O=C1C=CC(=O)N1c1ccccc1,103%
19,OC(c1cc(-c2ccc(C(F)(F)F)cc2)nc(C(F)(F)F)c1)C1CCCCN1 (stereo not given),-80.1% (active) and -85.2% (active) and -62.3% (active)
20,NC(=S)N/N=C\c1nccc2c(N)cccc12,26.7%
